Screening results: PubChem, National Center for Advancing Translational Sciences (NCATS)
Rows were chosen to be rich in hits. Some 21% of all compounds tested hit in one or more screens of this group.
HCV inhibitor – inhibitors of hepatitis C virus infection | AID 651820 | Potency, µM (titrated, usually from 41.8 µM), most hits filed as inhibitors | Huh7.5.1 HCVcc-Cre infection, luciferase reporter, 44 h | actives 3.4% (n = 340,000)
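Cells seeded at 1,000/well and cultured 4 h, then compounds added followed by HCVcc-Cre virus (~0.5 moi). After 44 h further culture, luciferase substrate was added, plates held 15 min at room temperature, and luminescence read for 15 sec.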
CHX counter – counter-screen hit for Shiga toxin inhibitors, cycloheximide; cell reporter, cycloheximide protein synthesis inhibition counterscreen; actives 12% (n = 300,000); max response, %; in the data active = max response mostly above about 13%, no sharp cut-off; inactive = mostly below about 14%; also: read at 38.3 µM for the half of the compounds with a filed dose
Pf growth 96h – P. falciparum growth inhibition at 96 hour, primary screen for plastid delayed-death inhibitors. Potency, µM (highest dose often 28.7 µM), actives largely listed as inhibitors. actives 6.9% (n = 320,000). P. falciparum luciferase reporter growth, 96 h. AID 504834
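Plates of compound plus infected erythrocytes (2% hematocrit, 0.05% parasitemia final) incubate 96 hours, 37 C, 5% CO2. Detection reagent added; reduced luminescence from the parasites' luciferase reporter flags inhibition.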
Pf growth 48h – P. falciparum growth inhibition at 48 hours (one generation); Potency, µM (series often up to 28.7 µM), most hits filed as inhibitors; actives 5.9% (n = 310,000); P. falciparum luciferase growth in erythrocytes, 48 h
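Erythrocytes infected with P. falciparum carrying an integrated firefly luciferase reporter (2% hematocrit, 0.1% parasitemia final) were exposed to compounds in RPMI 1640 with 0.5% Albumax at 37 C, 5% CO2. Growth inhibition was scored as reduced luminescence.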
Shiga toxin inh – inhibitors of Shiga toxin in Vero cells; Vero cells, Shiga toxin protein synthesis inhibition reporter; inhibition, % at 38.7 µM; actives 9.2% (n = 290,000); AID 2315; in the data active = inhibition mostly above about 28%, no sharp cut-off; inactive = mostly below about 43%
AMA1 RON2 block – disrupts binding of P. falciparum AMA1 to RON2; AlphaScreen AMA1-biotinylated RON2 peptide binding; Potency, µM (titrated, usually from 58.2 µM), actives largely listed as inhibitors; actives 0.2% (n = 360,000); AID 720542; also: nearly all actives have a fitted effect of over 45% in size
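AMA1 (3D7) with his tag at 25 nM final met compounds first, then biotinylated RON2 peptide at 25 nM; detection used donor plus acceptor beads, 10 µg/mL apiece, read by AlphaScreen after 30 min at room temperature.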
HCV confirm – HCV inhibition, cherry-pick confirmation. AID 720575. Potency, µM (highest dose often 41.8 µM), hits mostly inhibitors. shares compounds with HCV inhibitor. actives 78% (n = 640). HCVcc-Cre infectious virus cell assay, luciferase, inhibition; also: nearly all actives have a fitted effect of over 80% in size
HCV cytotox – host cell cytotoxicity counter-screen for HCV inhibitors. shares compounds with HCV inhibitor. HCV host cell line cytotoxicity counterscreen. Potency, µM (highest dose often 41.8 µM), most hits filed as inhibitors. actives 22% (n = 640). AID 720576;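 also: 44 h compound exposure; nearly all actives have a fitted effect of over 55% in size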
Each line names hits and unclear results; the compound was inactive in the other large screens (follow-up assays come after a bar, where shown). Unless noted, calls follow the shape of the dose curve; as a rule, active = well fitted curve in the direction sought with a large enough effect; inconclusive = small, poorly fitted or top-dose-only effect, or another doubt; inactive = no such curve, though single readings can be large; an effect the other way counts as inactive or inconclusive.

O=C(CNC(=O)c1ccccc1F)N/N=C\C=C\c1ccccc1	none
Cc1ccc(Cn2c(SCC(=O)NCc3ccco3)nc3ccsc3c2=O)cc1	HCV inhibitor 4.47µM, CHX counter 26.9, Pf growth 96h inconclusive, Pf growth 48h 13.1µM | HCV confirm 11.2µM | HCV cytotox inactive
Cc1cc2c(=O)n(Cc3ccco3)c(SCC(=O)NCc3ccco3)nc2s1	HCV inhibitor 3.55µM, Pf growth 48h inconclusive (no result: Pf growth 96h) | HCV confirm 2.8µM | HCV cytotox inactive
O=[N+]([O-])c1ccccc1Oc1ccc(S(=O)(=O)N2CCOCC2)cc1	HCV inhibitor 7.94µM, Pf growth 96h inconclusive, Pf growth 48h inconclusive (no result: CHX counter, Shiga toxin inh) | HCV confirm inconclusive | HCV cytotox inactive
COCCNC(=O)C1(C)CCCN(Cc2cn(C)c3ccccc23)C1 (stereo not drawn)	none (no result: HCV inhibitor, CHX counter, Pf growth 96h, Pf growth 48h, Shiga toxin inh)
CCCNC(=O)c1csc2c1CCCCC2	none
COc1cccc(C(=O)Oc2c(CN3CCOCC3)cc(Cl)c3cccnc23)c1	HCV inhibitor 4.47µM, Pf growth 48h 4.65µM (no result: Pf growth 96h) | HCV confirm inconclusive | HCV cytotox inconclusive
CCCCCn1c(=O)c(C(=O)Nc2cc(C)ccn2)c(O)c2ccccc21	HCV inhibitor inconclusive, Pf growth 48h inconclusive (no result: Shiga toxin inh)
Cc1cc(=O)n(C)c(=O)n1CCCCCCOc1cccc([N+](=O)[O-])c1	HCV inhibitor 7.08µM, Pf growth 96h 4.15µM | HCV confirm 9.95µM | HCV cytotox inactive
COc1ccccc1C(=O)NC(C)c1ccc(-n2ccnc2)cc1 (stereo not drawn)	Pf growth 96h inconclusive, Pf growth 48h inconclusive
CC(C)(C)c1ccc(S(=O)(=O)NC(=O)C2(C)CCN2C(=O)C2(c3ccccc3)CC2)cc1 (stereo not drawn)	none (no result: HCV inhibitor, CHX counter, Pf growth 96h, Pf growth 48h, Shiga toxin inh)
CN1CCN(S(=O)(=O)c2ccc(N(C)Cc3ccc(C(F)(F)F)cc3)c([N+](=O)[O-])c2)CC1	HCV inhibitor 3.16µM, Pf growth 96h inconclusive, Pf growth 48h 10.4µM, AMA1 RON2 block inconclusive (no result: CHX counter, Shiga toxin inh) | HCV confirm 14.1µM | HCV cytotox 28µM
O=C(N/N=C/c1ccsc1)c1cc(-c2cccs2)nc2ccccc12	none
CCOCCCn1c(=N)c(C(N)=S)cc2c(=O)n3cccc(C)c3nc21	HCV inhibitor inconclusive, Pf growth 48h inconclusive (no result: Pf growth 96h) | HCV confirm 19.9µM | HCV cytotox inactive
O=C1[C@@H]2Cc3c([nH]c4ccccc34)C(c3ccc([N+](=O)[O-])cc3)N2C(=O)CN1C1CC1 (stereo partly drawn)	HCV inhibitor inconclusive, Pf growth 96h inconclusive
CN(Cc1ccc2c(c1)CCCN2C)C(=O)[C@H]1O[C@@H](n2cnc3c(N)ncnc32)[C@H](O)[C@@H]1O	none (no result: HCV inhibitor, CHX counter, Pf growth 96h, Pf growth 48h, Shiga toxin inh)
CCN(CC(=O)Nc1ccccc1OC)C(=O)CSCC(=O)Nc1cccc(C)c1	none (no result: CHX counter, Pf growth 96h, Pf growth 48h, Shiga toxin inh)
O=C1NC[C@H](CCCCN2CCN(CC3CCCCC3)C(=O)C2=O)N(CC2CCCCC2)C1=O	none (no result: HCV inhibitor, CHX counter, Pf growth 96h, Pf growth 48h, Shiga toxin inh)
c1ccc2c(c1)CCN(c1ncnc3c1[nH]c1ccccc13)C2	HCV inhibitor 2.51µM, Pf growth 96h 7.38µM, Pf growth 48h 5.22µM | HCV confirm 2.8µM | HCV cytotox 6.28µM
Cc1ccc(C(=O)CCNc2ccc(F)c(Cl)c2)o1	HCV inhibitor 3.16µM | HCV confirm 2.8µM | HCV cytotox inactive
CSc1ccc(NC(=O)Nc2cccn(Cc3ccccc3F)c2=O)cc1	HCV inhibitor 3.55µM | HCV confirm 8.87µM | HCV cytotox inactive
CCOc1ccccc1NC(=O)NC1CCCc2ccccc21 (stereo not drawn)	HCV inhibitor inconclusive | HCV confirm 7.91µM | HCV cytotox inactive
COc1ccc(NC(=O)c2ocnc2C)cc1OC	none
CN1CCN(/N=C/c2ccc(Cl)c(Cl)c2)CC1	HCV inhibitor inconclusive, CHX counter 37.8, Shiga toxin inh 84.0 | HCV confirm inconclusive | HCV cytotox inactive
N#C/C(=C\c1ccc(O)c(O)c1)C(=O)Nc1cccc2ncccc12	Pf growth 48h inconclusive
Cc1sc2nc(SCC(=O)c3cccs3)n(Cc3ccco3)c(=O)c2c1C	Pf growth 48h inconclusive (no result: Pf growth 96h) | HCV confirm inconclusive | HCV cytotox 2.8µM
Cc1ccccc1-c1cnc2c(c1)C(=O)N([C@@H](C)CO)C[C@@H](C)[C@H](CN(C)Cc1ccccc1F)O2	none (no result: HCV inhibitor, CHX counter, Pf growth 96h, Pf growth 48h, Shiga toxin inh)
COC(=O)c1c(C(=O)OC)c2cccc3cc(-c4ccccc4)c4ccc1c4n32	HCV inhibitor 1.78µM, Pf growth 96h inconclusive, AMA1 RON2 block inconclusive (no result: Pf growth 48h) | HCV confirm 5.6µM | HCV cytotox inconclusive
CCCCNC(=O)CSc1nc2cc3c(cc2c(=O)n1Cc1ccco1)OCO3	HCV inhibitor inconclusive | HCV confirm 14.1µM | HCV cytotox inactive
C[C@@H](NC(=O)/C(C#N)=C/c1ccc(O)c(O)c1)c1ccccc1	HCV inhibitor inconclusive, Pf growth 96h inconclusive, Pf growth 48h inconclusive (no result: CHX counter, Shiga toxin inh)
CC(=O)N[C@@H](CCC(=O)O)C(=O)O	none (no result: HCV inhibitor, CHX counter, Shiga toxin inh, AMA1 RON2 block)
Cn1c(CCNC(=O)c2ccco2)nc2ccccc21	Pf growth 96h inconclusive (no result: CHX counter, Shiga toxin inh)
